Measured values from the supplement of paper PMC10849652.
The full data set covers some 7,900 targets. This sample favours those with a hit. About 0.6% of all pairs of compound and target were hits.

Legend:
Assay in all cases: log2 fold change, soluble protein after heating vs DMSO (PISA); higher = thermal stabilisation; K562 cells, 10 uM, 30 min; active = over 0.2 and 3.5 SD of the protein, either way, in both replicates (recomputed)
[1] = compound: NC(=O)Nc1cc(-c2cccc(F)c2)sc1C(=O)N[C@H]1CCCNC1
In short: (§1)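 Thermal stability values are relative to control samples and come from duplicates. They are expressed as log2 fold changes. For measurement, K562 cells (2×10^6 cells/mL) received 10 μM compound for 30 min, and aliquots were heated for 3 min over 48°C-58°C, pooled, and extracted at 4°C in PBS with 0.5% NP-40. Soluble protein, the supernatant after 21,000xg for 90 min, was quantified by TMTpro 16plex LC-MS/MS with equalised channel sums.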

[2] = compound: NC(=O)c1cnc(N[C@@H]2CCCC[C@@H]2N)nc1Nc1cccc(-n2nccn2)c1
In short: as §1

[3] = compound: NC1(c2ccc(-c3nc4ccn5c(=O)[nH]nc5c4cc3-c3ccccc3)cc2)CCC1
In short: as §1

[4] = compound: NCC(=O)Nc1ccc(-n2nc(C(F)(F)F)cc2-c2ccc3c(ccc4ccccc43)c2)cc1
In short: as §1

entinostat = compound: Nc1ccccc1NC(=O)c1ccc(CNC(=O)OCc2cccnc2)cc1 [entinostat]
In short: as §1

vorinostat = compound: O=C(CCCCCCC(=O)Nc1ccccc1)NO [vorinostat]
In short: as §1

citarinostat = compound: O=C(CCCCCCNC(=O)c1cnc(N(c2ccccc2)c2ccccc2Cl)nc1)NO [citarinostat]
In short: as §1

silmitasertib = compound: O=C(O)c1ccc2c(c1)nc(Nc1cccc(Cl)c1)c1ccncc12 [silmitasertib]
In short: as §1

[5] = compound: O=C1NC(=O)C(c2cnc3ccccn23)=C1c1cn2c3c(cc(F)cc13)CN(C(=O)N1CCCCC1)CC2
In short: as §1

[6] = compound: c1cc(OCCN2CCCCC2)cc(-c2n[nH]c3ccc(-c4nnc[nH]4)cc23)c1
In short: as §1

Measured: log2 fold change

ACTBL2 (UniProt Q562R1)
inactive: [1] -0.205 | [2] 0.038 | [4] 0.239 | entinostat 0.103 | vorinostat 0.024 | citarinostat -0.585 | silmitasertib -0.129 | [5] -0.051 | [6] -0.1
active: [3] 1.54

AGPS (UniProt O00116)
inactive: [1] -0.013 | [2] 0.007 | [3] -0.112 | [4] 0 | entinostat 0.023 | vorinostat 0.045 | citarinostat 0.058 | silmitasertib 0.011 | [5] -0.107 | [6] -0.011

BRK1 isoform 2 (UniProt Q8WUW1)
Chain of UniProt Q8WUW1 (Q8WUW1 whole entry, looked up): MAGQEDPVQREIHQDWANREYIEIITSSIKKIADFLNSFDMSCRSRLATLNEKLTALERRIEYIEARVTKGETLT
inactive: [1] -0.071 | [2] 0.033 | [3] -0.019 | [4] 0.065 | entinostat 0.079 | vorinostat -0.06 | citarinostat 0.031 | silmitasertib -0.063 | [5] -0.16 | [6] -0.078

BPHL (UniProt Q86WA6)
inactive: [1] -0.014 | [2] -0.081 | [3] 0.255 | [4] -0.012 | entinostat 0.019 | vorinostat -0.04 | citarinostat -0.042 | silmitasertib -0.045 | [5] -0.06 | [6] 0.051

AP2B1 isoform 2 (UniProt P63010)
inactive: [2] 0.01 | [3] 0.037 | [4] 0.002 | entinostat 0 | vorinostat 0.01 | citarinostat 0.019 | silmitasertib 0.02 | [5] -0.202 | [6] -0.182
active: [1] -0.225

BMP2K (UniProt Q9NSY1)
inactive: [1] 0.297 | [2] 0.076 | [3] 0.035 | [4] -0.007 | entinostat -0.037 | vorinostat -0.078 | citarinostat -0.053 | silmitasertib 0.031 | [5] 0.291 | [6] 0.241

ATP23 (UniProt Q9Y6H3)
Chain of UniProt Q9Y6H3 (Q9Y6H3 whole entry, looked up): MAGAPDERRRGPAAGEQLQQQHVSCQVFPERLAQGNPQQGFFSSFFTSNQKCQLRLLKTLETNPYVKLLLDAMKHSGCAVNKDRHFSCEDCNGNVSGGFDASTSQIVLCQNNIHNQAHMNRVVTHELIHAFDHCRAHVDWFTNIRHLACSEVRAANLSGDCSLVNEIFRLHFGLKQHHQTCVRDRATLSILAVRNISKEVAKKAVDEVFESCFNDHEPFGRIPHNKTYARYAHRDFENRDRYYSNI
inactive: [1] 0.014 | [2] 0.06 | [3] 0.002 | [4] -0.057 | entinostat -0.012 | vorinostat 0.044 | citarinostat -0.012 | silmitasertib -0.027 | [5] 0.02 | [6] -0.045

BAP1 (UniProt Q92560)
inactive: [1] -0.073 | [2] 0.085 | [3] 0.073 | [4] 0.012 | entinostat -0.054 | vorinostat 0.13 | citarinostat 0.058 | silmitasertib 0.04 | [5] 0.076 | [6] -0.142

ACSM3 (UniProt Q53FZ2)
inactive: [1] 0.017 | [2] 0 | [3] 0.021 | [4] -0.125 | entinostat 0.009 | vorinostat 0.122 | citarinostat 0.122 | silmitasertib 0.06 | [5] -0.134 | [6] -0.094

BCCIP (UniProt Q9P287)
Chain of UniProt Q9P287 (Q9P287 whole entry, looked up): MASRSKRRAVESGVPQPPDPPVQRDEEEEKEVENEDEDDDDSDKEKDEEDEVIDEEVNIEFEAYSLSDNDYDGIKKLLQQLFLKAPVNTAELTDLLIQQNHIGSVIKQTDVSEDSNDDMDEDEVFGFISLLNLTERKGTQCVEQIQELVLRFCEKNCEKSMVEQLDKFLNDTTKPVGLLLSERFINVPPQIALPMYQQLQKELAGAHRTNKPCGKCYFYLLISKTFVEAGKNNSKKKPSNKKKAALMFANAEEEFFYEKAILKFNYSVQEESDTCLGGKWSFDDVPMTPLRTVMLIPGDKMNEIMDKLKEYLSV
inactive: [1] 0.023 | [2] -0.008 | [3] -0.006 | [4] -0.04 | entinostat -0.052 | vorinostat 0.045 | citarinostat 0.022 | silmitasertib 0.049 | [5] -0.012 | [6] -0.079

AP2A2 isoform 2 (UniProt O94973)
inactive: [1] -0.155 | [2] 0.052 | [3] -0.003 | [4] -0.013 | entinostat 0.002 | vorinostat 0.034 | citarinostat -0.023 | silmitasertib -0.016 | [5] -0.113 | [6] -0.156

ATP7B (UniProt P35670)
inactive: [1] -0.051 | [2] -0.139 | [3] -0.111 | [4] -0.15 | entinostat -0.003 | vorinostat 0.035 | citarinostat 0.005 | silmitasertib 0.036 | [5] -0.036 | [6] -0.023

ABCC5 (UniProt O15440)
inactive: [1] 0.016 | [2] 0.088 | [3] -0.038 | [4] -0.005 | entinostat -0.017 | vorinostat 0.001 | citarinostat 0.114 | silmitasertib 0.008 | [5] -0.082 | [6] 0.12

ACSF3 (UniProt Q4G176)
Chain of UniProt Q4G176 (Q4G176 whole entry, looked up): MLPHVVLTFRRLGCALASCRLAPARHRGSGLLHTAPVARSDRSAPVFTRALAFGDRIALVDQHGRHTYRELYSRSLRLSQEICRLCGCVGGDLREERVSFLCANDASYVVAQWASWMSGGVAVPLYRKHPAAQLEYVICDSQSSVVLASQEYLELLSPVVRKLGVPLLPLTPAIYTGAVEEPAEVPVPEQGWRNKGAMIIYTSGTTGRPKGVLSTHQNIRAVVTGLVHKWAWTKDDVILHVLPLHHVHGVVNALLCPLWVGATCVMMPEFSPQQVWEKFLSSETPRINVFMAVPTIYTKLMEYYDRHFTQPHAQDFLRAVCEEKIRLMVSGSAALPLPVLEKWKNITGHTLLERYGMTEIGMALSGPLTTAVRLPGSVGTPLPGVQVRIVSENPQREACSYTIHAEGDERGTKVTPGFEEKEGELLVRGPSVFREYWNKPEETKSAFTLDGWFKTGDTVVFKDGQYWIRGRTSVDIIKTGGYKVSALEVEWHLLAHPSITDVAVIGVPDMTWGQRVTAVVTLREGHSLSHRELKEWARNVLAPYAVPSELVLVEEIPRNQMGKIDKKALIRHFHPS
inactive: [1] -0.016 | [2] -0.073 | [3] -0.098 | [4] -0.184 | entinostat 0.069 | vorinostat 0.007 | citarinostat 0.197 | silmitasertib 0.109 | [5] 0.035 | [6] -0.107

ARMC8 (UniProt Q8IUR7)
Chain of UniProt Q8IUR7 (Q8IUR7 whole entry, looked up): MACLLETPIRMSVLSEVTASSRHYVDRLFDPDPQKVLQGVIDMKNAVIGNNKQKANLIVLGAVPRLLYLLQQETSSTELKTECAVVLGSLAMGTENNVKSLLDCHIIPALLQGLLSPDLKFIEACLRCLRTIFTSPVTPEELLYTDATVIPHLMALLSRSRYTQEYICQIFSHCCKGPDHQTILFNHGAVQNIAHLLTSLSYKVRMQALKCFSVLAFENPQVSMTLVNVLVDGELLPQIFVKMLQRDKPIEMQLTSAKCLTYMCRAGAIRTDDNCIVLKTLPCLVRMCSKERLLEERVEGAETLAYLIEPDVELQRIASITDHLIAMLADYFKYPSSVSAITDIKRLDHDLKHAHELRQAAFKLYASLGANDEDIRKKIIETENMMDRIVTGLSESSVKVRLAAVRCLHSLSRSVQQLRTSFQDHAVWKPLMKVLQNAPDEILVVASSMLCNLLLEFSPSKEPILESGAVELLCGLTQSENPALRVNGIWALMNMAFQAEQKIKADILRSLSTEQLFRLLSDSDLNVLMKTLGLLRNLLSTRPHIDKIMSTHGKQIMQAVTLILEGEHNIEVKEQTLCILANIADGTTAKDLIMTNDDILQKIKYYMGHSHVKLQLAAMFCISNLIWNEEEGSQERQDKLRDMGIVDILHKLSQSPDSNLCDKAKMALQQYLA
inactive: [1] -0.044 | [2] 0.017 | [3] -0.087 | [4] 0.002 | entinostat -0.031 | vorinostat -0.031 | citarinostat 0.057 | silmitasertib 0.058 | [5] 0.026 | [6] -0.028

APOB (UniProt P04114)
inactive: [1] -0.206 | [2] -0.387 | entinostat 0.042 | vorinostat -0.009 | citarinostat 0.015 | silmitasertib 0.068 | [5] 0.001 | [6] 0.056
active: [3] -0.621 | [4] -0.806

ATP6V1H (UniProt Q9UI12)
Chain of UniProt Q9UI12 (Q9UI12 whole entry, looked up): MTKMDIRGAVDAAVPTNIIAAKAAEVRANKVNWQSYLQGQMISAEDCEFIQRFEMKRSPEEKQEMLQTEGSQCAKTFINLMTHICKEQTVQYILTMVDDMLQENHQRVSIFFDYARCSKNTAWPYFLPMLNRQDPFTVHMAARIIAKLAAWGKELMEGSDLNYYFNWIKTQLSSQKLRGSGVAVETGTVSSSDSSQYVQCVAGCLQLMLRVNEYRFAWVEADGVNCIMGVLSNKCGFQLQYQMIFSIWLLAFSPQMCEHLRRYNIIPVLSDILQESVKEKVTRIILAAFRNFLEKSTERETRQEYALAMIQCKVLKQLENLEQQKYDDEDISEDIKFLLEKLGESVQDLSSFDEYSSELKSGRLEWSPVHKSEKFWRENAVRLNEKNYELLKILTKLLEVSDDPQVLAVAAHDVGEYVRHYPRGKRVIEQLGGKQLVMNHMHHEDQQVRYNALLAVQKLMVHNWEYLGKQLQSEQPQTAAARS
inactive: [1] 0 | [2] -0.141 | [3] -0.201 | [4] -0.094 | entinostat 0.046 | vorinostat 0.032 | citarinostat 0.031 | silmitasertib 0.005 | [5] 0.025 | [6] -0.062

ATP9B (UniProt O43861)
active: [1] -0.58
inactive: [2] -0.028 | [3] 0.052 | [4] -0.029 | entinostat -0.24 | vorinostat -0.044 | citarinostat 0.135 | silmitasertib 0.071 | [5] 0.029 | [6] -0.048

ADD2 (UniProt P35612)
Chain of UniProt P35612 (P35612 whole entry, looked up): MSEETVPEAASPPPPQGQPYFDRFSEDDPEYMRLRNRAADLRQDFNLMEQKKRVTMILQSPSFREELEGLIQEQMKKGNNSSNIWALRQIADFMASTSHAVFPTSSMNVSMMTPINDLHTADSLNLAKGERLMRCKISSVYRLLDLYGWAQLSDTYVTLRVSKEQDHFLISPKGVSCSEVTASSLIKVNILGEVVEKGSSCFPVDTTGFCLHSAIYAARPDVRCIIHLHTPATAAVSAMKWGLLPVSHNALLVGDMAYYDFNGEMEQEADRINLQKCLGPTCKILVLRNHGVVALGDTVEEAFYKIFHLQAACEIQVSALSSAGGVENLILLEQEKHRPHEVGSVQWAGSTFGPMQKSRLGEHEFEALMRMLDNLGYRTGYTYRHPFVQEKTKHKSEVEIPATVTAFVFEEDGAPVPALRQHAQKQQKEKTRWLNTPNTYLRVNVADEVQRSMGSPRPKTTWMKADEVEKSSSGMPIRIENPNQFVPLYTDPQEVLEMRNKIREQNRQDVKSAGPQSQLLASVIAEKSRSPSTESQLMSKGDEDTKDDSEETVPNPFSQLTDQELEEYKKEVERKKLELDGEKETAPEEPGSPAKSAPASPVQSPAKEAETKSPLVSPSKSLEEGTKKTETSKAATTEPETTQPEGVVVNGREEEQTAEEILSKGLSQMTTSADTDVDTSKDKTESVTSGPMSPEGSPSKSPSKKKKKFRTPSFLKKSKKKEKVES
inactive: [1] 0.048 | [2] 0.039 | [3] 0.036 | [4] 0.024 | entinostat -0.038 | vorinostat 0.023 | citarinostat 0.024 | silmitasertib -0.054 | [5] -0.092 | [6] 0.013

ATP1A1 (UniProt P05023)
inactive: [1] -0.055 | [2] 0.093 | [3] 0.116 | [4] 0.07 | entinostat -0.04 | vorinostat 0.03 | citarinostat -0.003 | silmitasertib -0.062 | [5] -0.077 | [6] 0.003

ALDH18A1 (UniProt P54886)
inactive: [1] 0.033 | [2] -0.03 | [3] -0.34 | [4] -0.219 | entinostat 0.249 | vorinostat 0.194 | citarinostat 0.031 | silmitasertib 0.018 | [5] -0.329 | [6] -0.372

ASB6 (UniProt Q9NWX5)
Chain of UniProt Q9NWX5 (Q9NWX5 whole entry, looked up): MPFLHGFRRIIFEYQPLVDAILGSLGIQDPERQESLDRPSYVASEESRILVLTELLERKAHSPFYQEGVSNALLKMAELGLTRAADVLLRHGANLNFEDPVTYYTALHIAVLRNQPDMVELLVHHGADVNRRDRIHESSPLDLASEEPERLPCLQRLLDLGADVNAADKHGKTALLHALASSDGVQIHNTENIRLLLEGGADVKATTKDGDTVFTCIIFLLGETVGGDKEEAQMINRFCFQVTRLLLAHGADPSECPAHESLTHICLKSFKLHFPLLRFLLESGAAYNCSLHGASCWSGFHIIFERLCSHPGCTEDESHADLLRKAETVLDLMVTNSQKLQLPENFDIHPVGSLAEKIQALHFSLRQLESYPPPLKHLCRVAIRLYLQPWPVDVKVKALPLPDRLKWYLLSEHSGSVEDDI
inactive: [1] 0.076 | [2] 0.161 | [3] -0.216 | [4] -0.032 | entinostat -0.12 | vorinostat -0.075 | citarinostat 0.106 | silmitasertib -0.006 | [5] 0.059 | [6] 0.07

ALDH6A1 (UniProt Q02252)
Chain of UniProt Q02252 (Q02252 whole entry, looked up): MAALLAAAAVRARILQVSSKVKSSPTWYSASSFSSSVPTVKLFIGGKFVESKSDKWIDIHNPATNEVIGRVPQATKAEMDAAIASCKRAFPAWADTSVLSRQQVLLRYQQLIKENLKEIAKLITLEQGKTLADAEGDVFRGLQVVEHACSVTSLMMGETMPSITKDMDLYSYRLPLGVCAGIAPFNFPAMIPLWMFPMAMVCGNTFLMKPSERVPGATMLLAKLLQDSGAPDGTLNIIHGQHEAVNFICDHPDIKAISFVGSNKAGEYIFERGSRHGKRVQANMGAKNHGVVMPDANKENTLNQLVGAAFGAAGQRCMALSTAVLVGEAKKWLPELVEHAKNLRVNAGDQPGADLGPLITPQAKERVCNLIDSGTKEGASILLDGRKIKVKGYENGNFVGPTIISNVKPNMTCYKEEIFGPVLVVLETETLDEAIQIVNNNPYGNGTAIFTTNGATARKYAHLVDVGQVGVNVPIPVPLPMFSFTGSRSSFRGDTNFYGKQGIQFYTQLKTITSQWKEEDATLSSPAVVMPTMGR
inactive: [1] -0.02 | [2] 0.034 | [3] -0.045 | [4] -0.116 | entinostat -0.052 | vorinostat 0.021 | citarinostat 0.062 | silmitasertib 0.048 | [5] -0.072 | [6] -0.043

B4GALT1 (UniProt P15291)
inactive: [1] 0.053 | [2] 0.114 | [3] -0.279 | [4] 0.199 | entinostat -0.01 | vorinostat -0.01 | citarinostat 0 | silmitasertib 0 | [5] -0.039 | [6] -0.027

ARAF (UniProt P10398)
Chain of UniProt P10398 (P10398 whole entry, looked up): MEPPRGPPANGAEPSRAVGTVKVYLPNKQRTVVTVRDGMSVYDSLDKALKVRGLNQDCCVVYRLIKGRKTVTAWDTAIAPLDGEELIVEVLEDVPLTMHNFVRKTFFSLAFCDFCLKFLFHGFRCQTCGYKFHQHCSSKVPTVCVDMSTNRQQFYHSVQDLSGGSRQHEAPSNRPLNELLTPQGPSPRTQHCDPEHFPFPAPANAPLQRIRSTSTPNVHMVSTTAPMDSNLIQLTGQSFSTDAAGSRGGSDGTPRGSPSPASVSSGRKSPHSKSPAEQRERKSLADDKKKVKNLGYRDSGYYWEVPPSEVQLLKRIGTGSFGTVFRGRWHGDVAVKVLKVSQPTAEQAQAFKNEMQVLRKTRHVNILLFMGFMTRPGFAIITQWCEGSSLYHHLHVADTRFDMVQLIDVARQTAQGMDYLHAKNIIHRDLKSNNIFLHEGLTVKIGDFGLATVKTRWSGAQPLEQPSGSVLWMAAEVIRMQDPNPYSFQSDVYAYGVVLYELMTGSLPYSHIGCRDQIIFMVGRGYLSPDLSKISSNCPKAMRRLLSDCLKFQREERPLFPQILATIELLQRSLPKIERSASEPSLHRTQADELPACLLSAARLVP
inactive: [1] -0.059 | [2] 0.196 | [3] -0.119 | [4] 0.011 | entinostat 0.062 | vorinostat 0.055 | citarinostat 0.098 | silmitasertib 0.048 | [5] 0.017 | [6] -0.096

AAMP (UniProt Q13685)
inactive: [1] -0.006 | [2] -0.05 | [3] -0.005 | [4] -0.018 | entinostat -0.055 | vorinostat 0.015 | citarinostat -0.026 | silmitasertib 0.061 | [5] 0.059 | [6] -0.013

ARFRP1 (UniProt Q13795)
Chain of UniProt Q13795 (Q13795 whole entry, looked up): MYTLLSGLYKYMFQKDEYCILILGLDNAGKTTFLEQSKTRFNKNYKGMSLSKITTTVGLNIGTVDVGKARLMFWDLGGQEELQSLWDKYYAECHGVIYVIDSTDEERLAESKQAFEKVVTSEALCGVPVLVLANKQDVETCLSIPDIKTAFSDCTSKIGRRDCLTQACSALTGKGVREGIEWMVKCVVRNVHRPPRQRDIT
inactive: [1] 0.167 | [2] 0.108 | [3] -0.173 | [4] 0.067 | entinostat 0.117 | vorinostat 0.054 | citarinostat 0.025 | silmitasertib 0.013 | [5] -0.085 | [6] 0.074
